From PubChem BioAssay (NCI)
Compounds without any hit were thinned out: in the full panel of roughly 79,000, 15% have a hit. Unmarked numbers belong to inactive results. The source made the active and inactive calls. Cut-off read from the data, not from the text of the source: active = growth inhibition above about 70%; inactive = the rest. Where a SMILES comes first, the peptide text is derived from it. The star is where a group is joined. Cbz = O=C(OCc1ccccc1)*

Experiments:
[1] = NCI Yeast Anticancer Drug Screen. Data for the rad50 strain (AID 155);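 note: 0% = growth of vehicle-only cultures of the same strain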; conditions: S. cerevisiae rad50 strain growth inhibition; at 50.0 µM; active compounds read high
Method in brief: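 DNA repair mutant yeast, compound exposure, growth read-out; inhibition is taken relative to vehicle.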

[2] = NCI Yeast Anticancer Drug Screen. Data for the mec2-1 strain (AID 157); conditions: S. cerevisiae mec2-1 strain, at 50.0 µM, active compounds read high
Method in brief: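 Cells of the genetically defined mec2-1 yeast strain are incubated with test compound. Inhibition of growth is calculated against vehicle-treated controls.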

[3] = NCI Yeast Anticancer Drug Screen. Data for the sgs1 mgt1 strain (AID 161);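 note: 0% = growth of cultures given vehicle only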; conditions: S. cerevisiae sgs1 mgt1 strain, at 50.0 µM, active compounds read high
Method in brief: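 Read-out: growth inhibition vs vehicle controls. Cells: mutant yeast strain deficient in DNA damage repair.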

[4] = NCI Yeast Anticancer Drug Screen. Data for the cln2 rad14 strain (AID 165);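 note: 0% = growth equal to vehicle treated cultures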; conditions: S. cerevisiae cln2 rad14 strain, at 50.0 µM, active compounds read high
Method in brief: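 The screen exposed genetically defined yeast (cln2 rad14) to test compounds and scored growth inhibition relative to vehicle-treated controls.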

[5] = NCI Yeast Anticancer Drug Screen. Data for the bub3 strain (AID 167); conditions: S. cerevisiae bub3 mutant strain, at 50.0 µM, active compounds read high
Method in brief: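 In this screen, a yeast mutant lacking normal mitotic checkpoint function is challenged with compound. Relative growth versus vehicle gives the inhibition value.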

[6] = NCI Yeast Anticancer Drug Screen. Data for the mlh1 rad18 strain (AID 175); conditions: S. cerevisiae mlh1 rad18 strain growth inhibition; at 50.0 µM; active compounds read high
Method in brief: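 Compound-treated yeast growth, normalised to vehicle controls. Strain bears defined DNA repair mutations.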

Compound | growth inhibition [1] | growth inhibition [2] [%] | growth inhibition [3] | growth inhibition [4] [%] | growth inhibition [5] | growth inhibition [6] [%]
COc1c2cc3c(cc2nc2occc12)OCO3 | 1.1% | -5.35 | -9.3% | 2.6 | -11.2% | 5.55
CC1=NN(C(=O)CC(=O)Nc2ccccc2C)C(=O)C1N=Nc1ccc(S(=O)(=O)c2ccc(N=NC3C(=O)N(C(=O)CC(=O)Nc4ccccc4C)N=C3C)cc2)cc1 (stereo unspecified) | 41.6% | 14.5 | -2.25% | 2.45 | -8.75% | 1.35
CC(=O)N(C)c1ccc(O)cc1 | 14.6% | -16.1 | -16.1% | -18.6 | -8.9% | 9.2
NC(=O)C1CCCCC1C(N)=O (stereo unspecified) | -15% | -20.1 | -25.6% | -29.5 | -27.8% | -15.3
Cc1cc(C(=O)O)c2c([nH]1)c(C)cc1nc3ccccc3c12 | 12.6% | 5.65 | -10% | 12.1 | 4.95% | -19.2
CC(=O)Nc1cc2[nH]c(=O)c3cc(Cl)ccc3c2cc1[N+](=O)[O-] | 28.8% | 36.1 | 1.65% | 27.1 | 23.6% | 57.8
Cc1cc(Cl)ccc1-n1nc(C)c2c(N)nc(N)nc21 | 17.4% | 6.5 | 13.7% | -1.55 | 24.7% | 23.1
CC(C)(Nc1nc2c(ncn2C2OC(CO)C(O)C2O)c(=O)[nH]1)P(=O)(O)O (stereo unspecified) | 4.4% | -0.4 | 17% | 11.1 | -5.4% | 2.9
COc1ccc(/C=C/c2onc3c(=O)n(C)nc(-c4ccccc4)c23)cc1 | -22.4% | -25.1 | -9.2% | -11.4 | -2.55% | -26.2
CC(=O)O[C@H]1[C@@H]2[C@@H]3[C@@H](C[C@H]1C)[C@@H](C)CO[C@@]1(C)CC/C=C(/C)C[C@@H]2O[C@@H]31 | -3.9% | -1.75 | 0.15% | -19.1 | -12.8% | -8.95
O=c1[nH]cc(Nc2ccccc2)c(=O)[nH]1 | -1.1% | 2.35 | 4.95% | -35.2 | -29.6% | -9.65
COc1cccc(NC(=S)NC(=O)c2ccccc2)c1 | 82% (active) | 60.8 | 96.2% (active) | 37 | 95.6% (active) | 45.7
NCCCOc1ccccc1 | -3.6% | -7.8 | -5.1% | -10.3 | -7.05% | -9.35
COC(=O)c1ccccc1N=CCC(C)CCCC(C)(C)O (stereo unspecified) | -10.4% | 4.4 | 26.4% | -8.4 | 0.1% | -5.05
O=C(OCC1C2CCC(C2)C1c1ccccc1)c1ccc([N+](=O)[O-])cc1 (stereo unspecified) | 1.4% | 8.5 | -2% | -22.7 | -2.75% | 10.5
CCCCCCC1CCC(=O)CC1 | 31.9% | 4.3 | -14.6% | -10.1 | -7.3% | 34.5
CC(C)CCCC(C)C1CCC2C1CCC1C2CCC2(C)CCC(=O)CCC12C (stereo unspecified) | 24.8% | -2.85 | -2.55% | -17.8 | 1.6% | -4
CCCCN(C(=O)N(CC)CC)[Si](C)(C)C | -17.6% | -41.7 | -12.4% | 14 | -14.7% | -25.3
CNc1ccccc1C(N)=S | 5.9% | 2.5 | -2.95% | -26.1 | -5.55% | 11.8
C[n+]1cccc2cc([N+](=O)[O-])ccc21 | -21.6% | -6.8 | 4.35% | -77.7 | 3.9% | -13.3
O=P(NC1CCCCC1)(NC1CCCCC1)c1ccccc1 | -10.9% | 13.2 | -5.1% | 18.3 | 13.6% | 1.25

Compound | growth inhibition [1] | growth inhibition [2] [%] | growth inhibition [3] | growth inhibition [4] [%] | growth inhibition [5] | growth inhibition [6] [%]
O=C1COCC(=O)N1 | 7.35% | -22 | 8.85% | -1.95 | 0.05% | -0.2
COc1cc(O)c(C(C)=O)c2c1C=CC(C)(C)O2 | -4.95% | -47.1 | -19.9% | -16.8 | -13.8% | -14.7
Oc1cc2cc(-c3ccccc3)[nH]c2c2ccccc12 | -11.1% | -5.25 | -1.3% | 18.8 | -2.1% | 1.3
CCN(CC)C(=O)NCCCCCCNC(=O)N(CC)CC | -20.2% | -36.8 | -27.8% | -20 | -29.2% | -23.6
Cc1ccc(C(=O)Cc2ccccc2)cc1 | 8.05% | 6.15 | 4.85% | 1.25 | -1.85% | 1.05
C[C@]12CCC(=O)O[C@@H]1CC[C@@H]1[C@@H]2CC[C@]2(C)[C@@H](O)CC[C@@H]12 | 20.9% | 14 | 42.3% | 32.5 | 27.2% | 23.1
CC1CNC(C)(C)O1 (stereo unspecified) | 36.5% | 10.9 | 18.9% | 23.6 | 11.6% | 29.4
COC(=O)N1c2ccccc2C23CCN4CCCC5(CCC12C(C(=O)O)C5)C43 (stereo unspecified) | -2.6% | 8.2 | 0.15% | -9.45 | 3.9% | 9.7
CCOC(=O)/C(C#N)=C/N=c1ccccn1C | 5.1% | -7.95 | -1.3% | -25.1 | -6.6% | -4.5
COC(=O)CC1CSCC1=O (stereo unspecified) | 7.5% | 22.1 | 5.95% | -12.5 | 12.6% | 11.2
CCOc1ccc(NC(=O)/C=C/c2ccco2)cc1 | -12% | -8.75 | 13.9% | 22 | 5.3% | 3
COc1cc2c(cc1O)C1Cc3cc(O)c(OC)cc3C(C2)N1C (stereo unspecified) | -29.8% | -12.7 | -30.2% | 3.1 | -25.6% | -22.1
Cn1c(=O)c2ccccc2c2cc(Br)ccc21 | 41.1% | 6.05 | 4.15% | -14.8 | 7.8% | 20.6
CC(C)N(C(=O)/C=C/C(=O)N(C(C)C)C(C)C)C(C)C | 3.7% | 27.1 | -1.7% | -2.05 | 18.8% | -9.6
COc1ccc(NC(=O)CN)cc1 | 1.3% | -9.9 | 0.2% | -2.55 | 7.6% | 0.7
CSCCC(NC(=O)C(Cc1ccccc1)NC(=O)OCc1ccccc1)C(=O)O (stereo not drawn) (Cbz-Phe-Met-OH; configuration not given here) | 5.1% | -13.2 | -1% | -40.4 | -4.95% | 4.85
NC1=Nc2ncccc2C(=O)NN1 | -17.4% | 19.5 | 8.1% | 17.8 | 12.7% | 24.8
CCCCC1(O)CC2CC1C(C)C2(C)C (stereo unspecified) | 0.3% | 7.75 | -3.45% | 22.1 | 16.4% | 2.5
O=[N+]([O-])c1ccc(N=Nc2c(O)[nH]c3ccc(Br)cc23)c([N+](=O)[O-])c1 | 9.75% | -21.2 | 2.15% | -23.1 | -20.6% | 5.5
CC(=O)O[C@H]1C[C@H]2CC[C@@]1(C)C2(C)C | 0.85% | -4.45 | -5.55% | -24.8 | -1.1% | 7.95
